Measurements taken from PubChem BioAssay AID720504 (National Center for Advancing Translational Sciences (NCATS), 2013).
Out of some 360,000 compounds screened, about 10,000 (2.8%) were called active. Roughly 4% stayed inconclusive and do not appear here. What follows is part of a selection rich in actives, with near analogues and random picks from the rest. Values without a mark were called inactive. Calls follow the shape of the dose curve; as a rule, active = well fitted inhibition curve with a large enough effect; inconclusive = small, poorly fitted or top-dose-only effect; inactive = flat fitted curve, though single readings scatter.

Biological target: Serine/threonine-protein kinase PLK1 (Homo sapiens) (UniProt P53350)
Test: qHTS for Inhibitors of PLK1-PDB (polo-like kinase 1 - polo-box domain): Primary Screen; also: nearly all actives have a fitted effect of over 65% in size; as to max response, negative = inhibition: series mostly up to about 57 µM
Conditions: Plk1 PBD binding of FITC phosphopeptide, fluorescence polarization
% is scaled to controls: 0 for no effect and ±100 for the full control effect; potency is read from the fitted curve at half-maximal effect.

Sequence of Serine/threonine-protein kinase PLK1 (Homo sapiens) (P53350 whole entry, looked up, the tested form may be a part): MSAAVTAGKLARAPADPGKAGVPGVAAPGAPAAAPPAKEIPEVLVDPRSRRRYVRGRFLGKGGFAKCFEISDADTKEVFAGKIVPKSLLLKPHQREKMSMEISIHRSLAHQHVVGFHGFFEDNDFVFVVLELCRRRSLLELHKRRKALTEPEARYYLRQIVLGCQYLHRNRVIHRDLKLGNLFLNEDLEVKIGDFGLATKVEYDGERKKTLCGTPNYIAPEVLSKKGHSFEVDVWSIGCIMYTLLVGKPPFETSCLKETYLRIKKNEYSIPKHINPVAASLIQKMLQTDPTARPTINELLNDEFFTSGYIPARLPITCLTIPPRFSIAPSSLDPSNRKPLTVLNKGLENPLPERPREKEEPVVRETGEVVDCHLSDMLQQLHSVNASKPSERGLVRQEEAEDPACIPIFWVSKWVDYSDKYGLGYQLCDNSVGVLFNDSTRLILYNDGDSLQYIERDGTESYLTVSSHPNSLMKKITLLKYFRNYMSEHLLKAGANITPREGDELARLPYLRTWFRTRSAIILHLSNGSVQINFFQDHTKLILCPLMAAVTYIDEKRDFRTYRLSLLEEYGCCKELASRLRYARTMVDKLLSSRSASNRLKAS

Row | SMILES | max response, negative = inhibition [%] | Potency
1 | NC(=O)C1(Nc2ccccc2Cl)CCCC1 | -11.6 | –
2 | COc1cc(C2/C(=C(\O)c3ccc4c(c3)CC(C)O4)C(=O)C(=O)N2Cc2ccco2)ccc1O (configuration not stated) | -6.21 | –
3 | CCCCC(O)C1=C[N+](=O)CC=C1 (configuration not stated) | -14.2 | –
4 | C[C@H](CO)N1C[C@H](C)[C@H](CN(C)C(=O)Nc2ccc3c(c2)OCO3)Oc2ncc(Br)cc2C1=O | -14.4 | –
5 | C=CS(=O)c1sc(Cl)c(N2CCOCC2)c1[N+](=O)[O-] (configuration not stated) | – | 1.34 µM (active)
6 | FC(F)(F)Oc1ccccc1C(c1nnnn1C1CCCCC1)N1CCN(C/C=C/c2ccccc2)CC1 (configuration not stated) | -10.7 | –
7 | Cc1nc2c(OCc3ccc(Cl)cc3)cccn2c1N(C)Cc1cccs1 | -7.96 | –
8 | CCOC(=O)c1cccc(NC(=O)CCc2nnc3ccc(N4CCOCC4)nn23)c1 | 2.15 | –
9 | COc1cc(C2/C(=C(\O)c3ccc4c(c3)CC(C)O4)C(=O)C(=O)N2c2nnc(C)s2)cc(OC)c1OC (configuration not stated) | – | 23.8 µM (active)
10 | CNc1cncc(-c2ccc(NS(C)(=O)=O)cc2)n1 | 6.53 | –
11 | CN(C)c1cccc(NC(=O)c2ccc(-c3ccc(F)c(F)c3)c3ccoc23)c1 | -11 | –
12 | O=C(COc1ccccc1)Nc1ccc(C(=O)N2CCCC2)cc1 | -9.45 | –
13 | Cc1nc2c(OCC(=O)C(C)(C)C)cccn2c1N(C)Cc1cccs1 | -10 | –
14 | Cc1ccc(Cl)c(OCC(=O)N2CCc3ccccc3C2)c1 | -3.49 | –
15 | Cc1ccc(C)c(NC(=O)C2CCCN2C(=O)OC(C)(C)C)c1 (configuration not stated) | -4.64 | –
16 | COc1ccccc1NC(=O)C(CC(=O)O)Cc1cc(C)cc(C)c1 (configuration not stated) | -4.75 | –
17 | COc1ccc(OCc2n[nH]c(=S)n2N)cc1 | – | 3.77 µM (active)
18 | CC(C)(C)N1C(=O)c2c(C(=O)OCc3ccccc3)[nH]c(-c3ccccc3)c2C1=O | -11.2 | –
19 | CCOC(=O)C1CCCN(C(=O)c2ccc(N(C)C)cc2)CC1 (configuration not stated) | -4.5 | –
20 | COC(=O)c1ccc2nc(-c3ccc(C)cc3)c(Cc3ccc(OC)cc3C)n2c1 | -3.95 | –
21 | CCN1C(=O)[C@@H]2[C@@H]3CN(S(=O)(=O)c4ccccc4C)[C@@H](c4ccc(Cl)cc4)[C@@H]3C(=O)C[C@@H]2C1=O | -4.29 | –
22 | CCc1nc2ccc(C(=O)N3CCC(O)(Cc4ccccc4)CC3)cn2c1N(C)C(=O)Cc1ccccc1 | -2.01 | –

Row | SMILES | max response, negative = inhibition [%] | Potency
23 | COC(=O)[C@@]12C[C@@H](CC(=O)N3CCC(c4ccccc4)CC3)C(=O)N(Cc3ccccc3)C1=CCC(C)(C)C2 | -1.16 | –
24 | O=C(NNC(=O)c1ccccc1[N+](=O)[O-])Nc1ccccc1C(F)(F)F | -9.97 | –
25 | CCOC(=O)c1ccn(S(=O)(=O)c2ccc(C)cc2)c1-c1ccccc1 | -3.65 | –
26 | CCOC(=O)c1cnc(SCC(=O)Nc2cccc(OC)c2)nc1N | -5.18 | –
27 | Cc1ccc(F)c(S(=O)(=O)NC(=O)C2(C)CCN2C(=O)CCc2cccs2)c1 (configuration not stated) | -3.35 | –
28 | Cc1cc(=O)[nH]c2nnnn12 | – | 23.8 µM (active)
29 | COc1ccccc1N1CCN(c2ncnc3sc(C)c(-c4ccccc4)c23)CC1 | 8.83 | –
30 | Nc1ccc2c(c1)C(O)c1ccc(Cl)cc1-2 (configuration not stated) | -6.61 | –
31 | O=C(Cc1ccccc1Cl)N1CCN(c2ccccn2)CC1 | -14.6 | –
32 | CC(C)(C)C1CCC(=O)N2CCC[C@]2(c2ccccc2)C1 (some centres not stated) | -8.62 | –
33 | CC1Cc2[nH][nH]c(=O)c2C(C2CC2)O1 (configuration not stated) | -23.1 | –
34 | CN(C(=O)c1ccccn1)c1nnc(-c2ccccn2)s1 | 1.77 | –
35 | COC(=O)C[C@H]1C=C[C@H](NC(=O)c2ccc(F)cc2)[C@@H](CO)O1 | -25.2 | –
36 | O=C1CC(N2CCN(c3ccc(F)cc3)CC2)C(=O)N1c1ccccc1 (configuration not stated) | -2.61 | –
37 | O=C(CCCN1C(=O)C(c2ccccc2)Oc2cccnc21)Nc1ccccc1Br (configuration not stated) | 3.26 | –
38 | CCOC(=O)N1CCN(C(c2ccnc3ccccc23)c2nnnn2-c2c(C)cccc2C)CC1 (configuration not stated) | 6.16 | –
39 | CCc1ccc(C2C(C#N)=C(N)N(N3CCOCC3)C3=C2C(=O)CC(C)(C)C3)s1 (configuration not stated) | – | 26.7 µM (active)
40 | COc1ccc(C2C(C#N)=C(/N=C/N3CCOCC3)OC3=C2C(=O)CC(C)(C)C3)cc1OC (configuration not stated) | -6.22 | –
41 | O=C(CSc1nnc(-c2ccco2)n1-c1ccccc1)NCCc1ccccc1 | -10.6 | –
42 | CCOc1ccc(NS(=O)(=O)c2ccc(C)c(C(N)=O)c2)cc1 | 1.44 | –
43 | CCOC(=O)c1ccccc1NC(=O)c1c(N)n(C)c(=O)[nH]c1=O | -13.3 | –
44 | COC(=O)c1cccc(NC(=O)c2cccc(N3C(=O)CCC3=O)c2)c1 | -2.1 | –

Row | SMILES | max response, negative = inhibition [%] | Potency
45 | COc1ccc([C@H]2CC(=O)C=C(c3ccc(C)cc3)C2)cc1 | -18.7 | –
46 | COc1cccc(-c2cc(NC(C)=O)c3ncc(-c4cccc(C(C)=O)c4)n3c2)c1 | -19.9 | –
47 | COc1ccccc1-c1cc(NC(C)=O)c2ncc(-c3ccc(F)cc3)n2c1 | -2.69 | –
48 | COc1ccc(C(=O)C2CCCN(C(=O)c3ccc(OC)o3)C2)c(C)c1 (configuration not stated) | -27.3 | –
49 | CC1(C(=O)O)CCN1C(=O)/C=C/c1ccccc1 (configuration not stated) | -4.73 | –
50 | O=C1C=C(c2ccc(Cl)cc2)C(=O)N1Nc1ccccc1 | – | 6.7 µM (active)
51 | O=C(c1ccco1)N1CCN(C(=O)C2CC(c3ccc(F)cc3)=NO2)CC1 (configuration not stated) | – | 26.7 µM (active)
52 | CC1CCN(C(=O)c2ccc3c(c2)NC(=O)CN3)CC1 | 62.7 | –
53 | O=C(C[C@H]1CC[C@H]2[C@@H](COC[C@H](O)CN2C(=O)c2ccccn2)O1)N1CCN(c2ccccc2)CC1 | -2.29 | –
54 | CCc1nc2c(OCc3cccc(OC)c3)cccn2c1N(C)C(=O)C(C)C | -12 | –
55 | O=C(Nc1ccc(N2CCOCC2)cc1)c1ccc2c(c1)OCO2 | – | 26.7 µM (active)
56 | Cc1ccc(S(=O)(=O)N2CCN(S(=O)(=O)N3CCOCC3)CC2)cc1 | -4.72 | –
57 | COc1ccc(C2/C(=C(/O)c3ccccc3)C(=O)C(=O)N2C)c(OC)c1 (configuration not stated) | 0.389 | –
58 | COc1ccc(N2CCN(C(=O)C3CCN(C(=O)c4ccccc4Cl)CC3)CC2)cc1 | 1.62 | –
59 | Cc1ccnc(NS(=O)(=O)c2ccc(NC(=O)c3ccc(S(=O)(=O)N4CCOCC4)cc3)cc2)n1 | -5.87 | –
60 | C=CCOc1ccc(/C=C2\SC(=S)N(CCC(=O)O)C2=O)cc1 | – | 26.7 µM (active)
61 | CC(C)c1ccc(NC(=S)NC2CC3C=CC2C3)cc1 (configuration not stated) | -23.1 | –
62 | CCOC(=O)C1=CCC2C(=O)N(Cc3ccccc3)C(=O)C12 (configuration not stated) | -2.51 | –
63 | CCn1c(SCC(=O)N/N=C/c2ccncc2)nc2ccccc21 | -2.87 | –
64 | CCCNC(=O)c1ccc(Cl)c(Cl)c1 | – | 21.2 µM (active)
65 | CC(C)Oc1ccc(CCc2n[nH]c(=S)n2Cc2ccccc2)cc1 | -8.99 | –
66 | COc1ccc(C(=O)Nc2ccc(F)cc2F)cc1 | -1.72 | –

Row | SMILES | max response, negative = inhibition [%] | Potency
67 | CC(C)(C)C(=O)c1c(N)[nH]c(C(=O)c2ccccc2)c1-c1ccc(F)cc1 | 2.51 | –
68 | Cc1ccc(CC2(C)C(=O)Nc3ccc(OC(F)(F)F)cc32)cc1 (configuration not stated) | 0.395 | –
69 | Cc1csc(NC(=O)C2=COCCO2)n1 | -3.95 | –
70 | CCCc1cc(=O)oc2c(C)c(OCC(=O)NCc3ccccn3)ccc12 | 0.145 | –
71 | O=C1CSC(=S)N1c1ccc(Cl)c(Cl)c1 | – | 26.7 µM (active)
72 | O=C(COc1ccccc1F)Nc1nc(-c2ccccn2)cs1 | – | 11.9 µM (active)
73 | C=CCn1c(=S)[nH]c2nc3c(cc2c1=O)COC(C)(C)C3 | 1.98 | –
74 | O=C(Cn1ncc(N2CCCC2)c(Br)c1=O)c1ccc(Cl)cc1 | -7.29 | –
75 | COc1ccnc2c1c(=O)n(Cc1cccc(F)c1)c(=O)n2C | -8.75 | –
76 | COc1ccc(CN2CCC(C)(Oc3cccc(F)c3)C2)c2ccccc12 (configuration not stated) | -19.3 | –
77 | COc1cccc(NC(=O)N(C)C[C@@H]2Oc3ncc(Br)cc3C(=O)N([C@@H](C)CO)C[C@H]2C)c1 | -14.8 | –
78 | Cc1nn(-c2ccccc2)c(C)c1C(=O)OCC(=O)NC(=O)NC1CCCCC1 | – | 21.2 µM (active)
79 | CC(=O)N1c2ccccc2N(Cc2ccc([N+](=O)[O-])cc2)C(=O)C1(C)C | – | 29.9 µM (active)
80 | CC(=O)Nc1cccc(-c2cc3nc(NCc4cccnc4)n(C)c(=O)c3s2)c1 | -0.405 | –
81 | Cc1ccc(NC(=O)C2CCCN2C(=O)OCc2ccccc2)cc1C (configuration not stated) | 2.68 | –
82 | COc1ccc(-n2c(C)cc(C(=O)COC(=O)c3cc(OC)c(OC)cc3NC(=O)c3cccs3)c2C)cc1 | -3.08 | –
83 | COc1cccc(C(O)c2ncc(-c3ccc4ccccc4c3)[nH]2)c1 (configuration not stated) | 5.51 | –
84 | CC1(C(=O)Nc2ccc3c(c2)OCCO3)CCN1C(=O)Cc1cc(F)ccc1F (configuration not stated) | 2.25 | –
85 | NC(c1csc(NC(=O)Nc2cccc(C(F)(F)F)c2)n1)C1CCCCC1 (configuration not stated) | -5.95 | –
86 | CC1CCN(C(=O)c2ccc(S(=O)(=O)Cc3cc(F)ccc3F)c([N+](=O)[O-])c2)CC1 | – | 15 µM (active)
87 | COc1cc(C(O)c2nc(-c3cnn(C)c3)cs2)ccc1F (configuration not stated) | -2.35 | –
